# Shown is part of a subset that was picked to be rich in the strongest signals.
# B1: DrGRIFIN (Danio rerio), Q6DGJ1 (protein)
# chain: MTLRFEASCPDGLCPGWSVILKGETPPEASKFEINFLCDRDDRVAFHFNPRFTESDIICNSYMANRWGQEERCNHFPLGVEEPFQIEIYSDNDHFHVYIDKAKVMQYKHRVEDLKTITKLQVVNDVKISSLEITKKLFY
# Tests used:
# Experiment in all cases: glycan array binding signal (z-score within array); higher = stronger binding
# Conditions in all cases: glycan notation: IUPAC condensed, linker removed
# [1] = molecular target: Fuc(a1-2)[Gal(a1-3)]Gal(b1-3)GlcNAc
# In short: (§1)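 The binding signal is a Z-score computed within each array. Data were drawn from 3228 arrays in the Consortium for Functional Glycomics database, restricted to those with a known protein sequence. Scores were averaged over arrays of the same protein sequence at different concentrations or buffers, and over linkers, and negative values can be taken as non-binding.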
# [2] = molecular target: Fuc(a1-2)[Gal(a1-3)]Gal(b1-3)GlcNAc(b1-2)Man(a1-3)[Fuc(a1-2)[Gal(a1-3)]Gal(b1-3)GlcNAc(b1-2)Man(a1-6)]Man(b1-4)GlcNAc(b1-4)GlcNAc
# In short: as §1
# [3] = molecular target: Fuc(a1-2)[Gal(a1-3)]Gal(b1-3)GlcNAc(b1-3)GalNAc
# In short: as §1
# [4] = molecular target: Fuc(a1-2)[Gal(a1-3)]Gal(b1-3)GlcNAc(b1-6)GalNAc
# In short: as §1
# [5] = molecular target: Fuc(a1-2)[Gal(a1-3)]Gal(b1-4)Glc
# In short: as §1
# [6] = molecular target: Fuc(a1-2)[Gal(a1-3)]Gal(b1-4)GlcNAc
# In short: as §1
# [7] = molecular target: Fuc(a1-2)[Gal(a1-3)]Gal(b1-4)GlcNAc(b1-2)Man
# In short: as §1
# [8] = molecular target: Fuc(a1-2)[Gal(a1-3)]Gal(b1-4)GlcNAc(b1-2)Man(a1-3)[Fuc(a1-2)[Gal(a1-3)]Gal(b1-4)GlcNAc(b1-2)Man(a1-6)]Man(b1-4)GlcNAc(b1-4)GlcNAc
# In short: as §1
# [9] = molecular target: Fuc(a1-2)[Gal(a1-3)]Gal(b1-4)GlcNAc(b1-2)Man(a1-3)[Fuc(a1-2)[Gal(a1-3)]Gal(b1-4)GlcNAc(b1-2)Man(a1-6)]Man(b1-4)GlcNAc(b1-4)[Fuc(a1-6)]GlcNAc
# In short: as §1
# [10] = molecular target: Fuc(a1-2)[Gal(a1-3)]Gal(b1-4)GlcNAc(b1-3)GalNAc
# In short: as §1
# [11] = molecular target: Fuc(a1-2)[Gal(a1-3)]Gal(b1-4)GlcNAc(b1-3)[Fuc(a1-2)[Gal(a1-3)]Gal(b1-4)GlcNAc(b1-6)]GalNAc
# In short: as §1
# [12] = molecular target: Fuc(a1-2)[Gal(a1-3)]Gal(b1-4)[Fuc(a1-3)]GlcNAc(b1-3)GalNAc
# In short: as §1
# [13] = molecular target: Fuc(a1-2)[GalNAc(a1-3)]Gal(b1-4)GlcNAc(b1-6)GalNAc
# In short: as §1
# [14] = molecular target: Fuc(a1-3)[Gal(b1-4)]GlcNAc(b1-6)[Gal(b1-3)GlcNAc(b1-3)]Gal(b1-4)Glc
# In short: as §1
# [15] = molecular target: Gal(b1-3)GlcNAc(b1-2)Man(a1-3)[Gal(b1-3)GlcNAc(b1-2)Man(a1-6)]Man(b1-4)GlcNAc(b1-4)[Fuc(a1-6)]GlcNAc
# In short: as §1
# [16] = molecular target: Gal(b1-3)GlcNAc(b1-3)Gal(b1-4)GlcNAc(b1-3)Gal(b1-4)GlcNAc(b1-2)[Gal(b1-3)GlcNAc(b1-3)Gal(b1-4)GlcNAc(b1-3)Gal(b1-4)GlcNAc(b1-6)]Man(a1-6)[Gal(b1-3)GlcNAc(b1-3)Gal(b1-4)GlcNAc(b1-3)Gal(b1-4)GlcNAc(b1-2)Man(a1-3)]Man(b1-4)GlcNAc(b1-4)[Fuc(a1-6)]GlcNAc
# In short: as §1
# [17] = molecular target: Gal(b1-3)[Fuc(a1-4)]GlcNAc
# In short: as §1
# Gal(b1-4)Glc = molecular target: Gal(b1-4)Glc
# In short: as §1
# Gal(b1-4)Glc6S = molecular target: Gal(b1-4)Glc6S
# In short: as §1
# [18] = molecular target: Gal(b1-4)GlcNAc(a1-6)Gal(b1-4)GlcNAc
# In short: as §1
# [19] = molecular target: Gal(b1-4)GlcNAc(b1-2)Man(a1-6)[GlcNAc(b1-2)Man(a1-3)]Man(b1-4)GlcNAc(b1-4)GlcNAc
# In short: as §1
# [20] = molecular target: Gal(b1-4)GlcNAc(b1-3)Gal(b1-4)GlcNAc(b1-2)[Gal(b1-4)GlcNAc(b1-3)Gal(b1-4)GlcNAc(b1-6)]Man(a1-6)[Gal(b1-4)GlcNAc(b1-3)Gal(b1-4)GlcNAc(b1-2)Man(a1-3)]Man(b1-4)GlcNAc(b1-4)GlcNAc
# In short: as §1
# Gal3S6S(b1-4)GlcNAc = molecular target: Gal3S6S(b1-4)GlcNAc
# In short: as §1
# Gal3S6S(b1-4)GlcNAc6S = molecular target: Gal3S6S(b1-4)GlcNAc6S
# In short: as §1
# Gal6S(b1-4)GlcNAc = molecular target: Gal6S(b1-4)GlcNAc
# In short: as §1
# [21] = molecular target: GalNAc(b1-3)Gal(a1-4)Gal(b1-4)GlcNAc(b1-3)Gal(b1-4)Glc
# In short: as §1
# GalNAc(b1-3)GlcNAc = molecular target: GalNAc(b1-3)GlcNAc
# In short: as §1
# [22] = molecular target: GalNAc(b1-4)GlcNAc(b1-2)Man
# In short: as §1
# GalNAc3S(b1-4)GlcNAc = molecular target: GalNAc3S(b1-4)GlcNAc
# In short: as §1
# [23] = molecular target: GlcNAc(a1-4)Gal(b1-4)GalNAc
# In short: as §1
# [24] = molecular target: GlcNAc(b1-3)Gal(b1-4)GlcNAc(b1-2)Man(a1-3)[GlcNAc(b1-3)Gal(b1-4)GlcNAc(b1-2)Man(a1-6)]Man(b1-4)GlcNAc(b1-4)GlcNAc
# In short: as §1
# [25] = molecular target: GlcNAc(b1-3)Gal(b1-4)GlcNAc(b1-3)Gal(b1-4)GlcNAc(b1-3)Gal(b1-4)GlcNAc(b1-2)[GlcNAc(b1-3)Gal(b1-4)GlcNAc(b1-3)Gal(b1-4)GlcNAc(b1-3)Gal(b1-4)GlcNAc(b1-6)]Man(a1-6)[GlcNAc(b1-3)Gal(b1-4)GlcNAc(b1-3)Gal(b1-4)GlcNAc(b1-3)Gal(b1-4)GlcNAc(b1-2)Man(a1-3)]Man(b1-4)GlcNAc(b1-4)[Fuc(a1-6)]GlcNAc
# In short: as §1
# [26] = molecular target: GlcNAc(b1-4)Gal(b1-4)GlcNAc
# In short: as §1
# [27] = molecular target: Man(a1-2)Man(a1-6)[Man(a1-3)]Man(a1-6)[Man(a1-2)Man(a1-2)Man(a1-3)]Man
# In short: as §1
# [28] = molecular target: Man(a1-3)[Man(a1-6)]Man(a1-6)[Man(a1-2)Man(a1-3)]Man(b1-4)GlcNAc(b1-4)GlcNAc
# In short: as §1
# [29] = molecular target: Neu5Ac(a2-3)Gal(b1-3)GlcNAc(b1-3)Gal(b1-3)GlcNAc
# In short: as §1
# [30] = molecular target: Neu5Ac(a2-3)Gal(b1-3)GlcNAc(b1-3)GalNAc
# In short: as §1
# [31] = molecular target: Neu5Ac(a2-3)Gal(b1-4)GlcNAc(b1-2)Man(a1-3)[Neu5Ac(a2-3)Gal(b1-4)GlcNAc(b1-2)Man(a1-6)]Man(b1-4)GlcNAc(b1-4)GlcNAc
# In short: as §1
# [32] = molecular target: Neu5Ac(a2-3)Gal6S(b1-4)GlcNAc
# In short: as §1
# [33] = molecular target: Neu5Ac(a2-6)Gal(b1-4)GlcNAc(b1-2)Man(a1-3)[Neu5Ac(a2-6)Gal(b1-4)GlcNAc(b1-2)Man(a1-6)]Man(b1-4)GlcNAc(b1-4)GlcNAc
# In short: as §1
# [34] = molecular target: Neu5Ac(a2-6)Gal(b1-4)GlcNAc(b1-2)Man(a1-6)[Gal(b1-4)GlcNAc(b1-2)Man(a1-3)]Man(b1-4)GlcNAc(b1-4)GlcNAc
# In short: as §1
# [35] = molecular target: Neu5Ac(a2-6)Gal(b1-4)GlcNAc(b1-2)[Neu5Ac(a2-6)Gal(b1-4)GlcNAc(b1-4)]Man(a1-3)[GlcNAc(b1-4)][Neu5Ac(a2-6)Gal(b1-4)GlcNAc(b1-2)[Neu5Ac(a2-6)Gal(b1-4)GlcNAc(b1-6)]Man(a1-6)]Man(b1-4)GlcNAc(b1-4)GlcNAc
# In short: as §1
# [36] = molecular target: Neu5Ac(a2-6)Gal(b1-4)GlcNAc(b1-3)GalNAc
# In short: as §1
# Neu5Ac(a2-8)Neu5Ac = molecular target: Neu5Ac(a2-8)Neu5Ac
# In short: as §1
# [37] = molecular target: Neu5Ac(a2-8)Neu5Ac(a2-3)[GalNAc(b1-4)]Gal(b1-4)Glc
# In short: as §1
# Neu5Gc(a2-6)GalNAc = molecular target: Neu5Gc(a2-6)GalNAc
# In short: as §1
binder,measurement,setting,value
B1,glycan array binding signal (z-score),[1],5.95
same,glycan array binding signal (z-score),[2],10.6
same,glycan array binding signal (z-score),[3],5.36
same,glycan array binding signal (z-score),[4],6.96
same,glycan array binding signal (z-score),[5],6.1
same,glycan array binding signal (z-score),[6],6.44
same,glycan array binding signal (z-score),[7],9.46
same,glycan array binding signal (z-score),[8],4.9
same,glycan array binding signal (z-score),[9],5.59
same,glycan array binding signal (z-score),[10],4.81
same,glycan array binding signal (z-score),[11],6.36
same,glycan array binding signal (z-score),[12],-0.062
same,glycan array binding signal (z-score),[13],-0.23
same,glycan array binding signal (z-score),[14],-0.109
same,glycan array binding signal (z-score),[15],-0.135
same,glycan array binding signal (z-score),[16],-0.107
same,glycan array binding signal (z-score),[17],-0.187
same,glycan array binding signal (z-score),Gal(b1-4)Glc,-0.191
same,glycan array binding signal (z-score),Gal(b1-4)Glc6S,-0.201
same,glycan array binding signal (z-score),[18],-0.172
same,glycan array binding signal (z-score),[19],-0.071
same,glycan array binding signal (z-score),[20],-0.039
same,glycan array binding signal (z-score),Gal3S6S(b1-4)GlcNAc,-0.193
same,glycan array binding signal (z-score),Gal3S6S(b1-4)GlcNAc6S,-0.097
same,glycan array binding signal (z-score),Gal6S(b1-4)GlcNAc,-0.181
same,glycan array binding signal (z-score),[21],-0.12
same,glycan array binding signal (z-score),GalNAc(b1-3)GlcNAc,-0.192
same,glycan array binding signal (z-score),[22],-0.129
same,glycan array binding signal (z-score),GalNAc3S(b1-4)GlcNAc,-0.052
same,glycan array binding signal (z-score),[23],-0.154
same,glycan array binding signal (z-score),[24],-0.132
same,glycan array binding signal (z-score),[25],-0.163
same,glycan array binding signal (z-score),[26],-0.166
same,glycan array binding signal (z-score),[27],-0.123
same,glycan array binding signal (z-score),[28],-0.189
same,glycan array binding signal (z-score),[29],-0.131
same,glycan array binding signal (z-score),[30],-0.117
same,glycan array binding signal (z-score),[31],-0.141
same,glycan array binding signal (z-score),[32],-0.179
same,glycan array binding signal (z-score),[33],-0.171
same,glycan array binding signal (z-score),[34],-0.195
same,glycan array binding signal (z-score),[35],-0.026
same,glycan array binding signal (z-score),[36],-0.217
same,glycan array binding signal (z-score),Neu5Ac(a2-8)Neu5Ac,-0.131
same,glycan array binding signal (z-score),[37],-0.146
same,glycan array binding signal (z-score),Neu5Gc(a2-6)GalNAc,-0.148

# — the supplement of paper PMC8728848
